SMILES strings stand for the structures. Records with an inconclusive call do not appear. Calls of active or inactive are those of the source. Unless noted, calls follow the shape of the dose curve; as a rule, active = well fitted curve in the direction sought with a large enough effect in the repeat runs; inconclusive = weak or mixed curves; inactive = no such curve, though single readings can be large; an effect the other way counts as inactive or inconclusive.

The nature of assay [1]: qHTS assay to test for compound auto fluorescence at 535 nm (green) in HEK293 cells (AID 720680). A general note: Quantitative high-throughput screening tests each substance at several concentrations.
Assay [2] is described as follows: qHTS assay to test for compound auto fluorescence at 460 nm (blue) in HEK293 cell free culture (AID 720681). An outline of the steps: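 Compounds were added to cell-free DMEM with 10% FBS and fluorescence read directly. The blue channel used 405 nm excitation and 460 nm emission, with triamterene as the reference fluorophore.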
A short description of assay [3]: qHTS assay to test for compound auto fluorescence at 535 nm (green) in HEK293 cell free culture (AID 720682). An outline of the steps:
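Read-out: 485/535 nm fluorescence intensity, calibrated against fluorescein. Medium only (DMEM + 10% FBS, no cells); test compound or DMSO vehicle added by pintool before plate reading.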

A short description of assay [4]: qHTS assay to test for compound auto fluorescence at 590 nm (red) in HEK293 cell free culture (AID 720683). Summed up: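 Cell-free wells of DMEM with 10% FBS received compound, and intrinsic fluorescence was read at excitation/emission 540/590 nm. Values expressed as equivalence to Rose Bengal sodium.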
Assay [5] can be described thus: qHTS assay to test for compound auto fluorescence at 590 nm (red) in HepG2 cell free culture (AID 720684). An outline of the steps: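 Compounds are added to culture medium (MEM, 10% FBS) lacking cells, then fluorescence is read at excitation 540 nm, emission 590 nm, with Rose Bengal sodium as the equivalency standard.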
The nature of assay [6]: qHTS assay to test for compound auto fluorescence at 460 nm (blue) in HepG2 cell free culture (AID 720685). An outline of the steps: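 Compound (23 nL) or DMSO pinned into cell-free MEM with 10% FBS; blue fluorescence read at 405/460 nm excitation/emission, expressed as auto-fluorescence equivalency to triamterene.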
A short description of assay [7]: qHTS assay to test for compound auto fluorescence at 535 nm (green) in HepG2 cell free culture (AID 720686).
Assay [8] in a line: qHTS assay to test for compound auto fluorescence at 460 nm (blue) in HepG2 cells (AID 720687). Summed up: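 HepG2 cells in MEM with 10% FBS, attached overnight at 37 C, were exposed to compound or DMSO for 1 hr at 37 C, 5% CO2. Blue fluorescence was read at 405/460 nm, with triamterene as reference fluorophore.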
Assay [9] can be described thus: qHTS assay for identifying genotoxic compounds that show differential cytotoxicity against isogenic chicken DT40 cell lines with known DNA damage response pathways - wild type cell line (AID 743012). Also: nearly all actives have a fitted effect of over 60% in size. Also: potency is read from the fitted curve at half-maximal effect. Summed up: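 Cells (DT40 wild type, 300/well) are treated with DMSO-dissolved compounds after a ~0.5 h pre-incubation and kept 40 h at 37 C/5% CO2. Viability is then measured by CellTiter-Glo luminescence following 30 min at room temperature.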

The nature of assay [10]: qHTS assay for identifying genotoxic compounds that show differential cytotoxicity against isogenic chicken DT40 cell lines with known DNA damage response pathways - Rev3 mutant cell line (AID 743014). Also: nearly all actives have a fitted effect of over 55% in size. Also: potency is read from the fitted curve at half-maximal effect.
A short description of assay [11]: qHTS assay for identifying genotoxic compounds that show differential cytotoxicity against isogenic chicken DT40 cell lines with known DNA damage response pathways - Rad54/Ku70 mutant cell line (AID 743015). Also: nearly all actives have a fitted effect of over 60% in size. Also: potency is read from the fitted curve at half-maximal effect.
A short description of assay [12]: qHTS assay to identify small molecule antagonists of the androgen receptor (AR) signaling pathway - cell viability counter screen (AID 743033; also: nearly all actives have a fitted effect of over 45% in size; also: potency is read from the fitted curve at half-maximal effect).
A short description of assay [13]: qHTS assay to identify small molecule antagonists of the androgen receptor (AR) signaling pathway using the MDA cell line - cell viability counter screen (AID 743041; also: nearly all actives have a fitted effect of over 45% in size). Summed up: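 Same-well cytotoxicity was assessed by CellTiter-Fluor in MDA-kb2 AR-luc cells after 16 h of compound treatment under R1881 agonism.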
The nature of assay [14]: qHTS assay to identify small molecule antagonists of the glucocorticoid receptor (GR) signaling pathway - cell viability counter screen (AID 720693). Also: nearly all actives have a fitted effect of over 55% in size.
In assay [15] the target is Androgen receptor (Homo sapiens) (UniProt P10275). Put plainly: qHTS assay to identify small molecule antagonists of the androgen receptor (AR) signaling pathway (AID 743035; active = well fitted inhibition curve with a large enough effect in the signal ratio in the repeat runs, not every such curve was filed as active; the % refers to the signal ratio). Summed up:
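Antagonism is scored as loss of R1881-driven beta-lactamase reporter expression in HEK293 cells carrying the reporter under a UAS element, after 16 h co-treatment at 37C and a 2 h room-temperature FRET substrate read.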

Assay [16] has the same target. Put plainly: qHTS assay to identify small molecule agonists of the androgen receptor (AR) signaling pathway (AID 743036; active = well fitted activation curve with a large enough effect in the signal ratio in the repeat runs, with a control signal flat, not every such curve was filed as active; the % refers to the signal ratio). An outline of the steps:
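HEK293 cells stably carrying a UAS-driven beta-lactamase reporter (GeneBLAzer AR-UAS-bla-GripTite) were plated at 2,000 cells/well, rested 4 h at 37C, then exposed to compounds in DMSO for 16 h. LiveBLAzer B/G FRET substrate was added for 2 h at room temperature; fluorescence read.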

Assay [17] has the same target. The assay can be described thus: qHTS assay to identify small molecule agonists of the androgen receptor (AR) signaling pathway using the MDA cell line (AID 743040; also: nearly all actives have a fitted effect of over 20% in size). An outline of the steps: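 Human breast carcinoma MDA-kb2 reporter cells (MMTV-luc, AR/GR elements) were treated for 16 h at 37C in 0% CO2 following a 5 h settling period. Signal was quantified by ONE-Glo luminescence.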

Assay [18] has the same target. Put plainly: qHTS assay to identify small molecule antagonists of the androgen receptor (AR) signaling pathway using the MDA cell line (AID 743042; also: nearly all actives have a fitted effect of over 55% in size; also: potency is read from the fitted curve at half-maximal effect). Summed up: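 MDA-kb2 breast carcinoma cells carrying MMTV-luciferase (AR/GR responsive) were co-treated with compounds and the agonist R1881 for 16 h at 37C. Inhibition read as ONE-Glo luminescence; CellTiter-Fluor fluorescence measured in parallel for cytotoxicity.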

Androgen receptor (Homo sapiens), sequence (P10275 whole entry, looked up): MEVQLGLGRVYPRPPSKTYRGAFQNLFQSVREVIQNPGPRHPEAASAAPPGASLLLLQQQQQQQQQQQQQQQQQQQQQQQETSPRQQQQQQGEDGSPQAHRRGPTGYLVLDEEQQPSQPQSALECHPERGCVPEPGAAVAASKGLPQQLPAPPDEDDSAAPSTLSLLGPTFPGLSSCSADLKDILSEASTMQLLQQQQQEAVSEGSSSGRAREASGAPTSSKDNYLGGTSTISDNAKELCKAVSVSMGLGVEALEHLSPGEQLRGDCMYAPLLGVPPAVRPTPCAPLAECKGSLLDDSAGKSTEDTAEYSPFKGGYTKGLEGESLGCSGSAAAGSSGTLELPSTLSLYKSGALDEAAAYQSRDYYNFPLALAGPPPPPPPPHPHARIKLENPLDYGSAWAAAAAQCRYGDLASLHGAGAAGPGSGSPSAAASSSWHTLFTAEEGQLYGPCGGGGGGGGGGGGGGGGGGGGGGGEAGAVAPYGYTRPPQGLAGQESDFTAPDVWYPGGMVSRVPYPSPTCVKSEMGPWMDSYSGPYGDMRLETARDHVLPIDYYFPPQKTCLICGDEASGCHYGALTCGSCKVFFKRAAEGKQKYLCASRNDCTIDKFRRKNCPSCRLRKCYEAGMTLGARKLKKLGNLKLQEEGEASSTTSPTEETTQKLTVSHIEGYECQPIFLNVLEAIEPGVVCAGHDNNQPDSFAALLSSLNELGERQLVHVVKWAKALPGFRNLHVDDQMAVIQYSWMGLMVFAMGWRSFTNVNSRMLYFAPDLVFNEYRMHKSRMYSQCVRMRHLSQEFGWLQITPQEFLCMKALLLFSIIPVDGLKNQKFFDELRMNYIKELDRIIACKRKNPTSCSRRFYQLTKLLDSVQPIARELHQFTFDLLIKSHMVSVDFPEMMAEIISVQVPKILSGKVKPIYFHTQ

Regarding `C=C1C(=C/C=C2\CCC[C@]3(C)[C@@H]([C@H](C)CCCC(C)(C)O)CC[C@@H]23)C[C@@H](O)C[C@@H]1O`, the Potency result in assay [1], in [2], in assay [3], in assay [4], in assay [5] and in assay [7] was “inactive” throughout. Besides, the Potency entry in [12] is “inactive”. The result in assay [6] and in [8] was inactive. Further, the Potency in assay [9] was 5.96 µM (active); in assay [10] it was 11.9 µM (active); in [11] it was 10.6 µM (active).
As for `CC(C)N1CCN(c2ccc(OC[C@H]3CO[C@](Cn4cncn4)(c4ccc(Cl)cc4Cl)O3)cc2)CC1`, the Potency result in assay [1], in assay [2], in assay [3], in assay [4], in assay [5] and in [7] was “inactive” each time. Also, the Potency entry in assay [12] and in assay [13] was “inactive” throughout. For the same compound, the outcome in assay [6] and in assay [8] was inactive. In addition, the Potency is 4.52 µM (active) in [9], 5.07 µM (active) in assay [10] and 6.39 µM (active) in assay [11].
On to `CC(C)C(=O)OCC(=O)[C@@]12O[C@H](C3CCCCC3)O[C@@H]1C[C@H]1[C@@H]3CCC4=CC(=O)C=C[C@]4(C)[C@H]3[C@@H](O)C[C@@]12C`, for which the Potency entry in assay [1], in assay [2], in assay [3], in assay [4], in [5] and in assay [7] was “inactive” throughout. The Potency entry in [10] and in assay [12] was “inactive” throughout. For the same compound, the compound was classed as inactive in [6] and in assay [8].
On to `CCOC(=O)Nc1ccc2c(c1)N(C(=O)CN(C)C)c1ccccc1CC2`, for which the Potency entry in assay [1], in assay [2], in assay [3], in assay [4], in [5] and in assay [7] was “inactive” in each case. The Potency result in [14] and in assay [12] was “inactive” throughout. The compound was called inactive in assay [6] and in assay [8]. Further, in [9], the Potency was 61.1 µM (active).
Take `O=S(=O)(O)CCCS(=O)(=O)O`: the Potency entry in [1], in [2], in [3], in assay [4], in assay [5] and in [7] was “inactive” throughout. Besides, the Potency entry in assay [14], in [9], in assay [11] and in assay [13] was “inactive” throughout. Further, the compound was called inactive in [6] and in assay [8].
Take `CO[C@H]1C[C@H](O[C@H]2[C@H](C)[C@@H](O[C@@H]3O[C@H](C)C[C@H](N(C)C)[C@H]3OC(C)=O)[C@@H](C)C[C@]3(CO3)C(=O)[C@H](C)[C@@H](OC(C)=O)[C@@H](C)[C@@H](C)OC(=O)[C@@H]2C)O[C@@H](C)[C@@H]1OC(C)=O`: the Potency result in assay [1], in [2], in assay [3], in [4], in assay [5] and in assay [7] was “inactive” each time. For the same compound, the Potency result in [14], in assay [11], in assay [15], in assay [16], in [17] and in assay [13] was “inactive” throughout. Besides, in assay [18], the Potency result was “inactive”. The result in [6] and in assay [8] was inactive.
With `CC1=C(C(=O)OCCN(Cc2ccccc2)c2ccccc2)C(c2cccc([N+](=O)[O-])c2)C(P2(=O)OCC(C)(C)CO2)=C(C)N1` (stereo not given), the Potency result in assay [1], in assay [2], in assay [3], in assay [4], in assay [5] and in assay [7] was “inactive” in each case. In addition, the Potency entry in assay [14], in assay [12] and in assay [13] was “inactive” throughout. Also, the call in [6] and in [8] was inactive. Besides, the Potency in assay [9] is 29.8 µM (active); in assay [11], 26.6 µM (active).
Take `COc1ccc(C2NC(=S)N3C(c4ccc(OC)c(OC)c4)NC(=S)N23)cc1OC` (stereo not given): the Potency entry in assay [1], in assay [2], in assay [3], in assay [4], in assay [5] and in assay [7] was “inactive” throughout. Further, the Potency entry in assay [14] and in assay [17] was “inactive” throughout. Further, the compound was classed as inactive in assay [6] and in assay [8]. In addition, the Potency in [10] was 0.0106 µM (active); in [11] it was 0.0106 µM (active); in assay [12] it was 0.239 µM (active); in [18], 0.075 µM (active).

The record behind these values is PubChem BioAssay (Tox21).
